Screening data from PubChem BioAssay.
Cycloheximide cs: counter-screen for Shiga toxin inhibitors: cycloheximide protein synthesis inhibition | cell reporter, cycloheximide protein synthesis inhibition counterscreen | max response, % | 12% of 300,000 active; in the data active = max response mostly above about 13%, no sharp cut-off; inactive = mostly below about 14%; also: read at 38.3 µM for the half of the compounds with a filed dose; 0% is about no effect
Pf growth 48h: P. falciparum growth inhibition at 48 hours (one generation); P. falciparum luciferase growth in erythrocytes, 48 h; Potency, µM (top dose mostly 28.7 µM), without a hit: top-dose activity change, negative = inhibition, actives largely listed as inhibitors; 5.9% of 310,000 active; AID 504832; active = well fitted inhibition curve with a large enough effect; inconclusive = small, poorly fitted or top-dose-only effect, or another doubt; inactive = no such curve, though single readings can be large or run the other way; also: potency is read from the fitted curve at half-maximal effect; % is scaled to controls: 0 for no effect and ±100 for the full control effect
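Read-out is firefly luciferase luminescence from an integrated reporter in P. falciparum, so falling signal marks reduced parasite growth. Infected erythrocytes were at 2% hematocrit and 0.1% parasitemia (final) in Albumax-supplemented RPMI 1640.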
NS1 inh: inhibitors of influenza NS1 protein function. Potency, µM (doses to about 46.1 µM), without a hit: at the top dose activity, positive = more growth. 0.4% of 270,000 active. AID 2326; also: potency is read from the fitted curve at half-maximal effect; actives are rising curves; nearly all actives have a fitted effect of over 50% in size
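S. cerevisiae expressing influenza A NS1, grown in glucose, washed, then diluted 1:100 into pH 6.0 -URA galactose medium with 23 nl compound. Growth recovery read as OD600; NS1-free strain serves as control.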
Pf growth 96h: P. falciparum growth inhibition at 96 hours | Potency, µM (highest dose often 28.7 µM), for the others: at the highest dose activity change, negative = inhibition, actives largely listed as inhibitors | 6.9% of 320,000 active | P. falciparum luciferase reporter growth, 96 h; active = well fitted inhibition curve with a large enough effect; inconclusive = small, poorly fitted or top-dose-only effect, or another doubt; inactive = no such curve, though single readings can be large or run the other way; also: potency is read from the fitted curve at half-maximal effect; % is scaled to controls: 0 for no effect and ±100 for the full control effect
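Erythrocytes infected with luciferase-expressing P. falciparum were dispensed at 2% hematocrit and 0.05% parasitemia (final), then incubated with compounds 96 hours at 37 C in 5% CO2. Luminescence after detection reagent addition reported growth.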
Shiga inhibitor: inhibitors of Shiga toxin in Vero cells; Vero cells, Shiga toxin protein synthesis inhibition reporter; inhibition, % at 38.7 µM; 9.2% of 290,000 active; AID 2315; in the data active = inhibition mostly above about 28%, no sharp cut-off; inactive = mostly below about 43%; also: 0% is about no effect
SARS PLP yeast: inhibitors of SARS-CoV papain-like protease in yeast | S. cerevisiae expressing SARS-CoV PLpro, growth rescue | Potency, µM (titrated, usually from 32.9 µM), without a hit: at the highest dose activity, positive = growth rescue, actives largely listed as activators | 0.19% of 330,000 active | AID 485353; also: potency is read from the fitted curve at half-maximal effect; 0% is about no effect; nearly all actives have a fitted effect of over 55% in size
The depositor's hits bear a star; ? = inconclusive; . = not tested or not shown; [ ] = another dose, or the depositor's remark. Most compounds without a hit are left out; they make up all but 21% or so of the library. Unless noted, calls follow the shape of the full dose curve.

SMILES	Cycloheximide cs	Pf growth 48h	NS1 inh	Pf growth 96h	Shiga inhibitor	SARS PLP yeast
Cc1ccc(-n2cc(CNCCN3CCOC3=O)c(-c3cccc(C)c3)n2)cc1	16*	42%	-4%	-30%	54*	-1%
Cc1ccc(Nc2nc(N/N=C\c3ccc4c(c3)OCO4)nc(N3CCOCC3)n2)cc1	4	10µM*	.	?	-3	-7%
COc1ccccc1CC(=O)N1CCC(n2nccc2NC(=O)C2CCOC2)CC1 (stereo not drawn)	12	3%	6%	-13%	-13	23%
CC(C)(C)OC(=O)N[C@@H](C(=O)OC(C)(C)C)c1ccccc1	.	25%	.	33%	.	-2%
Clc1ccc(CCNc2nc3ccccc3n3nnnc23)cc1	4	.	-4%	-30%	8	0%
NC(=O)c1cn(-c2ccccc2)nc1-c1cccnc1	-2	14%	1%	18%	-6	-5%
CCn1cc(C(=O)NC2CC3CCC2C3)c(=O)c2ccc(C)nc21 (stereo not drawn)	-2	-13%	-6%	5.2µM*	-14	-3%
O=C(NCC(c1cccs1)N1CCOCC1)c1ccccc1NS(=O)(=O)c1cccc([N+](=O)[O-])c1 (stereo not drawn)	-3	?	-4%	?	-5	-1%
CN(C)c1cccc(NC(=O)CCc2ccccc2)c1	18*	28%	12%	.	68*	-5%
Cc1cc(=O)[nH]c(SCCc2ccccc2)n1	-4	15%	6%	53%	-6	0%
CCN1CCN(c2ccc(S(=O)(=O)N3CCCCC3)cc2NC(=O)c2ccc(F)cc2)CC1	-4	?	6%	9.3µM*	-8	-12%
CC1CCCN(CCC(=O)Nc2ccc(Br)cc2)C1 (stereo not drawn)	-2	11%	3%	-24%	-3	4%
CN(C)CCNC(=O)c1cc2ccccc2oc1=O	-3	-3%	-10%	?	-3	-5%
Cc1ccc(C(C[N+](=O)[O-])n2nc(C)cc2C)cc1 (stereo not drawn)	7	?	-71%	.	-5	-3%
c1ccc(C(c2ccccc2)c2noc(CN3CCC(c4ccncc4)CC3)n2)cc1	0	10µM*	-2%	?	-18	-1%
COc1ccccc1N1CCN(C(=O)CC(NC(=O)c2ccccc2Cl)c2ccccc2)CC1 (stereo not drawn)	.	?	.	?	.	-1%
COc1ccc(C2=NN(c3ccccc3)C(c3ccc(OC)c(OC)c3)C2)cc1 (stereo not drawn)	20*	-17%	?	?	46*	4%
O=S(=O)(c1ccccc1)N1CCN(c2ccnc3cc(Cl)ccc23)CC1	-3	?	-7%	30%	-8	-3%
O=C(CSc1nnc(NC(=O)c2ccccc2F)s1)NCC1CCCO1 (stereo not drawn)	17*	69%	18%	85%	19*	9%
CCN(C(=O)c1cc2cccc(OC)c2oc1=O)c1ccccc1	53*	-7%	6%	-26%	168*	4%
CCN(CC)c1ccc2c(C)c(Cl)c(=O)oc2c1	10	2%	5%	?	24	0%
CCOC(=O)N1CCN(c2cccc(C)c2C)CC1	-5	4%	-7%	-17%	-17	-34%
CCN1CCN(CCCOc2ccc(-c3ccccc3)cc2)CC1	37*	-67%	-5%	21%	70*	-5%
O=[N+]([O-])c1ccc2nonc2c1Nc1ccccc1	23*	3%	-12%	-18%	43	6%
CC(=O)c1c[nH]c(C(=O)NCc2cccc(C(F)(F)F)c2)c1	-1	-13%	7%	0%	-4	-1%
Cc1ccccc1NC1=NC(=S)N(c2ccccc2)C12CCCCC2	-4	?	4%	10µM*	2	-13%
COc1ccc(C2=NOC(Cn3nc(-c4ccccc4)cc3C(=O)NCc3cccs3)C2)cc1 (stereo not drawn)	.	.	.	.	.	-2%
CCOC(=O)c1ccc(NC(=O)c2c(NC(=O)CCC(=O)O)sc3c2CCCCC3)cc1	17*	?	7%	118%	23	0%
COc1cc(C(=O)Nc2ccc(C)cc2C(NCC(=O)NN)c2ccccc2)cc(OC)c1OC (stereo not drawn)	1	5%[0.00184 µM]	?	4.7µM*	12	-2%
